Screening results deposited in PubChem BioAssay by National Center for Advancing Translational Sciences (NCATS).
Cruzain noTriton = cruzain (T. cruzi) inhibition without detergent; Potency, µM, actives largely listed as inhibitors; 200,000 compounds, 2.3% hits; P25779; purified cruzain, Z-FR-AMC fluorescence, no detergent; AID 1476; also: nearly all actives have a fitted effect of over 40% in size
Target sequence (P25779 123-467 limits assumed): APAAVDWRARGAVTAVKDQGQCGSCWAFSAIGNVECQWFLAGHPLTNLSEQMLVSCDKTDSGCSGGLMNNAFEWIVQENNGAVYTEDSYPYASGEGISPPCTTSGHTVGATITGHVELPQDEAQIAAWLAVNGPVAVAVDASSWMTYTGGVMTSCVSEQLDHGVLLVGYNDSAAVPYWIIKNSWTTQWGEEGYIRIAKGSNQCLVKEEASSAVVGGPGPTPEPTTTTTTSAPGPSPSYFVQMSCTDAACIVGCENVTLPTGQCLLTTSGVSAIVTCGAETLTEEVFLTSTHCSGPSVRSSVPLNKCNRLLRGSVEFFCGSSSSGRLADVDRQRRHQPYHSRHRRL
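Purified cruzain at 1.5 nM, pre-incubated 15 min with compound at room temperature in 100 mM sodium acetate pH 5.5, 5 mM DTT, 0.00005% Triton X-100. Reaction started with 2 uM Z-FR-AMC; AMC fluorescence increase over 60 s gives rate.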
Cruzain inh Det = inhibitors of Trypanosoma cruzi cruzain with detergent | P25779 | purified cruzain, Z-FR-AMC fluorescence, 0.01% Triton | Potency, µM, hits mostly inhibitors | 200,000 compounds, 0.43% hits | AID 1478; also: nearly all actives have a fitted effect of over 40% in size
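Compounds were screened in titration against cruzain (1.5 nM) with 0.01% Triton X-100 to counter colloidal aggregation. Activity was the AMC fluorescence increase over 60 s after adding 2 uM Z-FR-AMC at pH 5.5.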
Each line names hits and unclear results; the compound was inactive in the other large screens. The list is not random: actives were taken first. Their share in the collection is about 2.5%. Calls follow the shape of the dose curve; as a rule, active = well fitted curve in the direction sought with a large enough effect; inconclusive = small, poorly fitted or top-dose-only effect, or another doubt; inactive = no such curve, though single readings can be large; an effect the other way counts as inactive or inconclusive.

COc1ccccc1[C@@H]1C(c2ccccc2)=NN(c2ccccc2)[C@H]1C(=O)N1CCOC1=O	Cruzain noTriton inconclusive
CCOc1ccc(CNC(=S)N/N=C\c2ccc([N+](=O)[O-])cc2)cc1	Cruzain noTriton 20µM
Cc1ccc(CNc2nc(-c3ccco3)nn2S(=O)(=O)c2ccc3ccccc3c2)cc1	Cruzain noTriton inconclusive
COc1ccc(C(=O)Nc2cc(Cl)ccc2Cl)c(OC)n1	none
CCN(CC)S(=O)(=O)c1ccc2c(c1)c(=O)c(C(=O)NCc1ccccc1Cl)cn2C	none
CCCCCCCCC[n+]1cccc2c3ccccc3ccc21	none
Cc1nc(-c2ccc(S(=O)(=O)N3CCCCCC3)cc2)cs1	none
Cc1c(/C=C(\C#N)c2nn(-c3ccccc3)c(N)c2C#N)c2ccccc2n1Cc1ccc(F)cc1	Cruzain noTriton 4µM
CC1=CC(C)(C)n2c(O)c(N=NC(N)=S)c3cccc1c32	none
COc1ccccc1/C=C/c1nc(C#N)c(N2CCCCC2)o1	none
O=C(Nc1cccc(C(F)(F)F)c1)c1cnn(-c2cccc(F)c2)c1C1CCNCC1	none
COc1ccc(N(CC(=O)Nc2ccc3c(c2)OCO3)S(=O)(=O)c2ccc(F)cc2)cc1	Cruzain noTriton 20µM
N#Cc1c2c(c(-c3ccco3)[nH]c1=O)CCCC2	none
COc1cc(C2CC(=O)Oc3ccc(O)cc32)cc(OC)c1OC (stereo unspecified)	none
Cc1csc2nc(COC(=O)CNC(=O)c3ccccc3)cc(=O)n12	none
COC(=O)c1c(C)nn(-c2ccc(F)cc2)c1-n1cccc1	none
COc1ccc(NS(=O)(=O)c2ccc(NS(=O)(=O)c3ccc4c(c3)OCCO4)cc2)cc1	none
CC(=O)c1ccc(NS(=O)(=O)c2ccc3[nH]c(=O)[nH]c3c2)cc1	none
CCc1cc2c(-c3ccccc3)cc(=O)oc2c(CN2CCOCC2)c1O	none
Cc1ccc(NC(=O)c2cccc(NC(=O)/C=C/c3ccco3)c2)cc1C	none
COC(=O)c1ccc(CS(=O)(=O)c2ccccc2C)o1	Cruzain noTriton 15.8µM
O=C(Nc1ccc(O)c(-c2nc3ccccc3o2)c1)C1(c2ccc(Cl)cc2)CCCC1	Cruzain noTriton 5µM
Cc1nc(C(=O)Nc2ccc(Cl)cc2Cl)nn1-c1cc(OC(C)C)c(Cl)cc1Cl	Cruzain noTriton 25µM
COc1cc(Cl)c(NC(=O)CN(C)S(=O)(=O)c2ccc3c(c2)CCCC(=O)N3)c(OC)c1	none
CCOC(=O)c1ccc(-c2c(C)cc3oc(=O)cc(-c4ccccc4)c3c2C)cc1	Cruzain noTriton 4.5µM
O=C(CNc1cccc2ccccc12)N/N=C/c1ccc([N+](=O)[O-])cc1	none
CCc1nnc(SCc2ccc(F)cc2Cl)c2cc3sc(C)cc3n12	none
Nn1cnnc1N/N=C\c1ccc(-c2ccccc2[N+](=O)[O-])o1	Cruzain inh Det 20µM
O=C(CN(c1cccc(C(F)(F)F)c1)S(=O)(=O)c1ccc(Cl)c([N+](=O)[O-])c1)NCc1ccccc1	none
CCS(=O)(=O)N1Cc2ccccc2CC1C(=O)Nc1nnc(SCc2ccc(C#N)cc2)s1 (stereo unspecified)	Cruzain noTriton 25.1µM
COc1ccc(-c2c(C)nn3c(N4CCN(c5ccccc5)CC4)cc(C)nc23)cc1OC	none
CCOc1ccc(CNC(=S)N/N=C/c2cccnc2)cc1	none
COc1ccc2c(c1)C1=NN(/C(C)=C/C(C)=O)C(c3ccc(F)cc3)C1CC2 (stereo unspecified)	none
COC(=O)[C@@H]1O[C@@H](SCCN)[C@@H](O)[C@H](O)[C@H]1O	none
CC(=O)Nc1ccc(NC(=O)CC(C)n2ccc(C)n2)cc1 (stereo unspecified)	none
CCOC(=O)c1ccn(-c2nc(-c3cccc(OC)c3)cc(C(F)(F)F)n2)n1	Cruzain noTriton inconclusive
O=C(Nc1ccc(O)c(-c2nc3ccccc3s2)c1)c1cccs1	Cruzain noTriton inconclusive
Nc1nnc(CC(=O)N/N=C/c2ccc(-c3ccccc3)o2)s1	none
O=C(CSc1ncnc2sc3c(c12)CCCC3)N1CCC(c2noc3ccc(F)cc23)CC1	Cruzain noTriton 15.8µM
O=C(CSCc1ccc(F)cc1)N1CCc2c([nH]c3ccccc23)C1c1ccc(Cl)cc1 (stereo unspecified)	Cruzain noTriton 7.94µM
O=C1/C(=C/c2ccc([N+](=O)[O-])cc2)C=C(c2ccccc2)N1c1ccccc1	Cruzain noTriton 13µM
COc1ccc(NS(=O)(=O)c2ccc(O)c(C(=O)OCC(=O)Nc3ccc4c(c3)OCCO4)c2)cc1	Cruzain noTriton 7.9µM
Nc1cc(OC(=O)c2ccco2)nn1S(=O)(=O)c1ccc(F)cc1	Cruzain noTriton 20µM, Cruzain inh Det 25µM
Cc1ccccc1C(=O)NNC(=O)c1ccc(F)cc1	none
Nc1cc(-c2nc3ncccc3o2)ccc1Cl	none
COC(=O)c1ccc(/C=C(\C#N)c2nc3ccccc3s2)cc1	none
Cc1cc(/C=C(\C#N)c2nc3ccccc3[nH]2)c(C)n1C	Cruzain noTriton inconclusive
CCCOc1cc(N(CC)CC)ccc1/C=C(/C#N)c1nc2ccc(C)cc2[nH]1	Cruzain noTriton 20µM
Cc1cccc(NC(=O)c2c(NC(=O)C(F)(F)F)sc3c2CCCCC3)c1	none
COc1ccc2c(c1)C1=NN(/C(C)=C\C(C)=O)C(c3ccccc3)C1CC2 (stereo unspecified)	Cruzain noTriton 25.1µM
COc1ccccc1N1CCN(C(=O)Cn2c(=O)nc(-c3ccccc3)c3cc(Cl)ccc32)CC1	none
N[C@H](C(=O)O)[C@H](N)C(=O)O	none
Nc1ccc(Oc2ccc3nc(-c4ccccc4)c(-c4ccc([N+](=O)[O-])cc4)nc3c2)cc1	Cruzain noTriton 15.8µM
O=C(COc1cccc2ccccc12)Nc1nc2ccccc2[nH]1	Cruzain noTriton 25.1µM
COc1ccc2c(c1)C(=O)[C@@H](OC(=O)NS(=O)(=O)c1ccc(F)cc1)[C@H](c1ccc(OC)c(Br)c1)O2	none
O=C(CNc1cccc2ccccc12)N/N=C/c1cccc(Oc2ccccc2)c1	Cruzain noTriton 20µM
CCN(CC)C(=O)CSc1nnc(CCN)o1	none
CC1CCN(S(=O)(=O)c2ccc(NC(=O)N3c4ccccc4Sc4ccccc43)cc2)CC1	Cruzain noTriton 13µM
CC1CCC(C(C)C)[C@H](OC(=O)c2ccccc2)C1 (stereo partly specified)	none
O=C1SCC(c2ccc(Cl)cc2Cl)=NN1Cc1nnc(-c2ccccc2)o1	Cruzain noTriton 15.8µM
O=C(Nc1ccc(-c2cn3cccnc3n2)cc1)c1ccccc1F	none
NS(=O)(=O)c1ccc(NC(=O)N2c3ccccc3Sc3ccccc32)cc1	none
Cc1cccc(C(=O)NNC(=O)c2cc3cc4ccccc4nc3s2)c1	Cruzain noTriton 20µM
COc1ccccc1[C@@H]1C(c2ccc(F)cc2)=NN(c2ccc(Br)cc2)[C@H]1C(=O)N1CCOC1=O	Cruzain noTriton 25µM
O=C(CSc1ccc(-c2nc3ccccc3[nH]2)cn1)Nc1ccc(S(=O)(=O)N2CCCC2)cc1	Cruzain noTriton 32µM
COc1ccc(N2CCN(C(=O)Cc3c(C(=O)O)c(C)cn3C)CC2)cc1	none
COc1cccc(Cn2c(CNS(=O)(=O)c3ccc(C(C)(C)C)cc3)nc3cccnc32)c1	none
O=C1OCCN1C(=O)[C@H]1[C@H](c2ccccc2)C(c2cccc(Cl)c2)=NN1c1ccccc1	Cruzain noTriton inconclusive
